About 83,000 compounds went through this panel and 20% of them were active in at least one assay; those are over-represented in the sample as a whole.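 Results are percent growth after 48 hours of single-concentration exposure. 100 means growth as in untreated cells, lower positive values show inhibition; negative values down to -100 show cell death.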 The source made the active and inactive calls. How the source made its calls: active means growth percent below 10; inactive means the rest.

The first test relates to RXF 393 renal. The experiment in a line: NCI-60 one-dose screen, 48 h (100 = growth as untreated, 0 = no growth, -100 = all killed). Particulars: 10 µM.
Turning to `C=CC(=O)OCCCCCCCC`, the growth was 120% (inactive).
Same read-out and setting: the figure for `CCOC(=O)CNN` is 108% (inactive).
Still for that read-out and setting: the figure for `NNc1ccccc1C(=O)O` is 114% (inactive).
Turning to `CCOC(=O)C1=C(Nc2ccc(Br)cc2)C(=O)N(CC)C1`, the growth was 92.9% (inactive).
For `Cc1cc(C(O)(c2ccc(Nc3ccccc3)cc2)c2ccc(Nc3ccc(S(=O)(=O)O)cc3)cc2)ccc1N` (stereo not drawn), the growth was -61.8% (active).
Still for that read-out and setting: the figure for `CC1(c2ccccc2)NC(=O)NC1=O` (stereo not drawn) is 110% (inactive); for `C=CC[N+](C)(C)C` it is 100% (inactive).
Consider `O=C1N(C[P+](c2ccccc2)(c2ccccc2)c2ccccc2)CCCN1C[P+](c1ccccc1)(c1ccccc1)c1ccccc1`, for which the growth is 113% (inactive).
Still for that read-out and setting: the figure for `Brc1cnc2ccccc2c1` is 121% (inactive); for `Nc1ccc(N)c([N+](=O)[O-])c1` it is 107% (inactive).
Same read-out and setting: the figure for `CSC[C@H](NC(=O)COc1cccc2cnccc12)C(=O)NC(Cc1ccccc1)C(O)C(=O)N1CSC[C@H]1C(=O)NC(C)(C)C` (stereo partly drawn) is 100% (inactive); for `OC(c1ccccn1)C(O)c1ccccn1` (stereo not drawn) it is 123% (inactive); for `CCNCCCCNCCCCNCCCCNCCCCNCC` it is 81.7% (inactive).
Still for that read-out and setting: the value for `NC(=S)CN1CCOCC1` was 115% (inactive).
For the compound `CC(C)=CC(=O)OC(=O)C=C(C)C`, the growth is 102% (inactive).
Take `COc1ccc(C(O)c2ccccc2)cc1` (stereo not drawn): the growth is 111% (inactive).
Same read-out and setting: the value for `N#CC(=Nc1cccc(F)c1)C1=C(O)c2ccccc2C1=O` was 88.9% (inactive); that for `COC(=O)c1ccc(NC(=O)CCl)cc1` was 95.7% (inactive); that for `O=C(O)CCC(NC(=O)OCc1ccccc1)C(=O)O` (stereo not drawn) was 109% (inactive).
In the case of `Cc1cc(C)cc(NCCC#N)c1`, the growth is 448% (inactive).
For `O=C(O)/C=C/c1ccc2c(c1)CCC2`, the growth is 106% (inactive).
On to `O=C1OC(=O)C2C1C1(Cl)C(Cl)=C(Cl)C2(Cl)C2C(=O)OC(=O)C21` (stereo not drawn), for which the growth is 100% (inactive).
Same read-out and setting: the figure for `CC(=O)N(C)c1ccc([N+](=O)[O-])cc1` is 102% (inactive); for `COc1ccc(/C(C#N)=C2C=C/C(=N/O)c3ccccc3\2)cc1` it is 53.9% (inactive); for `CCOC(=O)C1=C(C)NC(=O)NC1c1cccs1` (stereo not drawn) it is 99.7% (inactive).
On the same count and under the same terms, the figure for `COc1cc(C2c3cc4c(cc3C3OC(=O)C2C3CO)OCO4)cc(OC)c1OC` (stereo not drawn) is 57.9% (inactive); for `O=C(CCl)N1CCN(C/C=C/c2ccccc2)CC1` it is 86.4% (inactive).
Same read-out and setting: the value for `CC(C)(C)n1nc(C2CC2)c(Br)c1NC(=O)c1ccccc1F` was 114% (inactive).
As for `CCOC(=O)C/C(C)=N\O`, the growth was 113% (inactive).
Still for that read-out and setting: the figure for `O=C(CS)Nc1ccc2ccccc2c1` is 82.8% (inactive); for `C=CCCCCCCCCCOC(C)=O` it is 103% (inactive).
On the same count and under the same terms, the value for `COc1cc(-c2ccc(NC(=O)NC3CC3)c(OC)c2)ccc1NC(=O)NC1CC1` was 73% (inactive); that for `CC(=O)OCC(=O)[C@@]1(O)CC[C@H]2[C@@H]3CC[C@@H]4C[C@H](O)CC[C@]4(C)[C@H]3C(=O)C[C@@]21C` was 94.8% (inactive).
As for `NC(=O)NC(=O)c1ccc(Cl)cc1`, the growth is 131% (inactive).
The same measure, in the same setting: the figure for `NC(=O)c1ccc(N=C(N)N=C(N)N)cc1` is 89.6% (inactive).
The same measure, in the same setting: the figure for `Oc1ccc(Cc2ccccc2)c2cccnc12` is 14.6% (inactive); for `C/C(=C\c1cc(Cl)ccc1OCC(=O)O)[N+](=O)[O-]` it is 134% (inactive).
As for `O=[N+]([O-])c1ccc(Cl)c(S(=O)(=O)O)c1`, the growth was 126% (inactive).
Same read-out and setting: the figure for `CC(CN1CCCCC1)NC(=O)c1scnc1-c1ccccc1` (stereo not drawn) is 101% (inactive).

A further test deals with SF-268 CNS. The description is as above. Particulars: 10 µM.
Consider `C=CC(=O)OCCCCCCCC`, for which the growth was 102% (inactive).
Regarding `CCOC(=O)CNN`, the growth was 103% (inactive).
On the same count and under the same terms, the figure for `NNc1ccccc1C(=O)O` is 100% (inactive).
Still for that read-out and setting: the value for `CCOC(=O)C1=C(Nc2ccc(Br)cc2)C(=O)N(CC)C1` was 96.8% (inactive); that for `Cc1cc(C(O)(c2ccc(Nc3ccccc3)cc2)c2ccc(Nc3ccc(S(=O)(=O)O)cc3)cc2)ccc1N` (stereo not drawn) was 14.8% (inactive).
Same read-out and setting: the figure for `CC1(c2ccccc2)NC(=O)NC1=O` (stereo not drawn) is 106% (inactive).
Regarding `C=CC[N+](C)(C)C`, the growth is 112% (inactive).
Consider `O=C1N(C[P+](c2ccccc2)(c2ccccc2)c2ccccc2)CCCN1C[P+](c1ccccc1)(c1ccccc1)c1ccccc1`, for which the growth is 115% (inactive).
On the same count and under the same terms, the value for `Brc1cnc2ccccc2c1` was 97.2% (inactive); that for `Nc1ccc(N)c([N+](=O)[O-])c1` was 99.9% (inactive); that for `CSC[C@H](NC(=O)COc1cccc2cnccc12)C(=O)NC(Cc1ccccc1)C(O)C(=O)N1CSC[C@H]1C(=O)NC(C)(C)C` (stereo partly drawn) was 94.4% (inactive).
The same measure, in the same setting: the value for `OC(c1ccccn1)C(O)c1ccccn1` (stereo not drawn) was 102% (inactive).
On the same count and under the same terms, the figure for `CCNCCCCNCCCCNCCCCNCCCCNCC` is 138% (inactive); for `NC(=S)CN1CCOCC1` it is 102% (inactive).
With `CC(C)=CC(=O)OC(=O)C=C(C)C`, the growth was 103% (inactive).
Still for that read-out and setting: the figure for `COc1ccc(C(O)c2ccccc2)cc1` (stereo not drawn) is 93.8% (inactive).
Still for that read-out and setting: the figure for `N#CC(=Nc1cccc(F)c1)C1=C(O)c2ccccc2C1=O` is 96.5% (inactive).
The same measure, in the same setting: the figure for `COC(=O)c1ccc(NC(=O)CCl)cc1` is 89.5% (inactive).
On to `O=C(O)CCC(NC(=O)OCc1ccccc1)C(=O)O` (stereo not drawn), for which the growth was 100% (inactive).
The same measure, in the same setting: the figure for `Cc1cc(C)cc(NCCC#N)c1` is 105% (inactive); for `O=C(O)/C=C/c1ccc2c(c1)CCC2` it is 116% (inactive); for `O=C1OC(=O)C2C1C1(Cl)C(Cl)=C(Cl)C2(Cl)C2C(=O)OC(=O)C21` (stereo not drawn) it is 105% (inactive).
The same measure, in the same setting: the value for `CC(=O)N(C)c1ccc([N+](=O)[O-])cc1` was 116% (inactive).
On the same count and under the same terms, the figure for `COc1ccc(/C(C#N)=C2C=C/C(=N/O)c3ccccc3\2)cc1` is 18.6% (inactive); for `CCOC(=O)C1=C(C)NC(=O)NC1c1cccs1` (stereo not drawn) it is 108% (inactive); for `COc1cc(C2c3cc4c(cc3C3OC(=O)C2C3CO)OCO4)cc(OC)c1OC` (stereo not drawn) it is 30.3% (inactive).
With `O=C(CCl)N1CCN(C/C=C/c2ccccc2)CC1`, the growth was 87.7% (inactive).
The same measure, in the same setting: the figure for `CC(C)(C)n1nc(C2CC2)c(Br)c1NC(=O)c1ccccc1F` is 112% (inactive); for `CCOC(=O)C/C(C)=N\O` it is 103% (inactive); for `O=C(CS)Nc1ccc2ccccc2c1` it is 85.8% (inactive).
Still for that read-out and setting: the value for `C=CCCCCCCCCCOC(C)=O` was 96.9% (inactive); that for `COc1cc(-c2ccc(NC(=O)NC3CC3)c(OC)c2)ccc1NC(=O)NC1CC1` was 62.8% (inactive).
As to `CC(=O)OCC(=O)[C@@]1(O)CC[C@H]2[C@@H]3CC[C@@H]4C[C@H](O)CC[C@]4(C)[C@H]3C(=O)C[C@@]21C`, the growth was 102% (inactive).
On the same count and under the same terms, the value for `NC(=O)NC(=O)c1ccc(Cl)cc1` was 113% (inactive).
Same read-out and setting: the figure for `NC(=O)c1ccc(N=C(N)N=C(N)N)cc1` is 94.7% (inactive); for `Oc1ccc(Cc2ccccc2)c2cccnc12` it is 20% (inactive); for `C/C(=C\c1cc(Cl)ccc1OCC(=O)O)[N+](=O)[O-]` it is 103% (inactive).
Still for that read-out and setting: the figure for `O=[N+]([O-])c1ccc(Cl)c(S(=O)(=O)O)c1` is 105% (inactive).
Take `CC(CN1CCCCC1)NC(=O)c1scnc1-c1ccccc1` (stereo not drawn): the growth is 115% (inactive).

(Values after PubChem BioAssay (NCI).)
